Data taken from PubChem BioAssay (NCATS).
Inconclusive results are not listed. The source made the active and inactive calls. The call rests on the fitted dose curve; in most records, active means well fitted curve in the direction sought with a large enough effect; inconclusive means small, poorly fitted or top-dose-only effect, or another doubt; inactive means no such curve, though single readings can be large; an effect the other way counts as inactive or inconclusive.

Experiments:
PA-1 = experiment: Primary qHTS to identify gynecologic anti-cancer compounds using libraries of approved drugs and bioactive compounds (AID 1345084); conditions: Gynecologic cancer cell panel viability, ATPlite luminescence, 48 h; series mostly up to 57.5 µM; further: nearly all actives have a fitted effect of over 55% in size
Method in brief: (§1)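 Luminescence from the ATPlite ATP-monitoring reagent indicates viable cell number; lower signal means cytotoxicity. Cells received compound 16 h after seeding and were exposed for 48 h across five concentrations.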

SKOV3 = experiment: as above; conditions: Gynecologic cancer cell panel viability, ATPlite luminescence, 48 h; series mostly up to 57.5 µM
Method in brief: as §1

Tov-21-G = experiment: as above; conditions: Gynecologic cancer cell panel viability, ATPlite luminescence, 48 h; series mostly up to 57.5 µM
Method in brief: as §1

Tov112D = experiment: as above; conditions: Gynecologic cancer cell panel viability, ATPlite luminescence, 48 h; series mostly up to 57.5 µM
Method in brief: as §1

[1] = Drug repurposing screens with cells derived from glioblastoma tumor samples (AID 1345199); conditions: GBM patient neurospheres viability, ATP luminescence, 48 h; further: nearly all actives have a fitted effect of over 40% in size
Method in brief: (§2)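 Primary testing used CD133+ neurospheres from four GBM patients, seven concentrations, 48 h exposure and ATP-based viability; confirmation added three slower-growing patient lines.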

astro = experiment: as above; conditions: viability, ATP luminescence, 48 h; series mostly up to 45.9 µM
Method in brief: as §2

[2] = at 45.9 µM (top of the series), tumour line B
On the % scale 0 is the no-effect control and ±100 the full control effect; potency means the concentration at half of the fitted maximal effect.

CN1C(=O)c2ccccc2NC(=O)C1Cc1ccccc1 (stereo not drawn)
inactive: Potency (PA-1) | Potency (SKOV3) | Potency (Tov-21-G) | Potency (Tov112D)

COC1CC(OC2CCC3(C)C(=CCC4C3CCC3(C)C(C(C)OC5OC(COC6OC(CO)C(O)C(O)C6O)C(O)C(O)C5O)CCC43O)C2)OC(C)C1OC1OC(C)C(O)C(OC)C1O (stereo not drawn)
inactive: activity change, negative = cytotoxicity (PA-1) 2.38% [at 11.6 µM] | activity change, negative = cytotoxicity (SKOV3) 25.2% [at 11.6 µM] | activity change, negative = cytotoxicity (Tov-21-G) 6.16% [at 11.6 µM] | activity change, negative = cytotoxicity (Tov112D) -0.166% [at 11.6 µM]

C[C@]12CC[C@H]3[C@@H]([C@H](O)CC4=CC(=O)CC[C@@]43C)[C@@H]1CC[C@@H]2O
inactive: Potency (PA-1) | Potency (SKOV3) | Potency (Tov-21-G) | Potency (Tov112D)

CCN1C[C@]2(OC(=O)c3ccccc3NC(C)=O)CC[C@H](OC)[C@@]34[C@@H]2C[C@@H]([C@@H]13)[C@@]1(O)C[C@H](OC)[C@H]2C[C@@H]4[C@]1(O)[C@H]2OC
inactive: Potency (PA-1) | Potency (SKOV3) | Potency (Tov-21-G) | Potency (Tov112D)

C[C@H](NC(=O)Cc1cc(F)cc(F)c1)C(=O)N[C@@H]1N=C(c2ccccc2)c2ccccc2N(C)C1=O
inactive: Potency (PA-1) | Potency (Tov-21-G) | Potency (Tov112D)

N#CC(C#N)=Cc1cc(O)c(O)c(O)c1
inactive: activity, negative = cell killing [1, 2] -27.1%
active: Potency ([1]; tumour line D) 12600 nM

CN(C(=O)Cc1ccccc1)C(CN1CCCC1)c1ccccc1 (stereo not drawn)
inactive: Potency (PA-1) | Potency (SKOV3) | Potency (Tov-21-G) | Potency (Tov112D)

O=C(O)c1ccnc2cc(C(OCCN3CCCCC3)c3ccccc3Cl)[nH]c12 (stereo not drawn)
inactive: Potency (PA-1) | Potency (Tov-21-G) | Potency (Tov112D)

COC1CC(OC2CCC3(C)C(CCC4C3CCC3(C)C(C5=CC(=O)OC5)C(OC(C)=O)CC43O)C2)OC(C)C1OC1OC(CO)C(O)C(O)C1O (stereo not drawn)
active: Potency (Tov-21-G) 1260 nM | Potency (Tov112D) 891 nM

COC(=O)C1(C)CCC(=O)C2(C)c3c(O)cc(C(C)C)cc3C(O)C(OC(C)=O)C12 (stereo not drawn)
inactive: Potency (PA-1) | Potency (SKOV3) | Potency (Tov-21-G) | Potency (Tov112D)

COC1C(O)C(OC2CCC3(C=O)C(CCC4C3CCC3(C)C(C5=CC(=O)OC5)CCC43O)C2)OC(C)C1OC1OC(CO)C(O)C(O)C1O (stereo not drawn)
active: Potency (SKOV3) 708 nM | Potency (Tov-21-G) 631 nM | Potency (Tov112D) 316 nM

CC1=CC2/C=C(\C)CCC(O)C3OC(C)(C)OC3CC(=O)OC23C(=O)NC(CC(C)C)C3C1C (stereo not drawn)
inactive: Potency (PA-1) | Potency (SKOV3) | Potency (Tov-21-G) | Potency (Tov112D)

CC[C@H]1CN2CC[C@H]1C[C@@H]2[C@@H](O)c1ccnc2ccc(OC)cc12
inactive: Potency (SKOV3) | Potency (Tov-21-G) | Potency (Tov112D)

OCCCCC#Cc1cncc(OC[C@@H]2CCN2)c1
inactive: Potency (PA-1) | Potency (SKOV3) | Potency (Tov-21-G) | Potency (Tov112D)

CC(N)Cc1c[nH]c2ccccc12 (stereo not drawn)
inactive: Potency (PA-1) | Potency (Tov-21-G) | Potency (Tov112D)

CN(C)CCc1c[nH]c2ccc(CN3CCN(C)S3(=O)=O)cc12
inactive: Potency (PA-1) | Potency (SKOV3) | Potency (Tov-21-G) | Potency (Tov112D)

CCN1CC2(COC)C3[C@@H](OC)C4C1C3(C1C[C@]3(O)[C@H](OC(=O)c5ccccc5)C1[C@]4(OC(C)=O)[C@@H](O)[C@@H]3OC)[C@H](OC)C[C@H]2O (stereo partly drawn)
inactive: Potency (SKOV3) | Potency (Tov-21-G) | Potency (Tov112D)

COc1cc2c(cc1OC)[C@@]13CCN4CC5=CCO[C@H]6CC(=O)N2[C@H]1[C@H]6[C@H]5C[C@H]43
inactive: Potency (PA-1) | Potency (Tov-21-G) | Potency (Tov112D) | activity, negative = cell killing [1, 2] -6.02% | activity, negative = cell killing ([1]; at 45.9 µM (top of the series), tumour line D) -3.06% | activity, negative = cell killing ([1]; at 46.1 µM (top of the series), tumour line C) 1.45% | Potency (astro)
active: Potency ([1]; tumour line A) 79.4 nM

CCOc1ccc2c3c1O[C@H]1[C@@H](O)C=C[C@H]4[C@@H](C2)N(C)CC[C@@]341
inactive: activity, negative = cell killing [1, 2] -22.9%

CN1C(=O)c2ccccc2NC(=O)[C@]12O[C@@H]2c1ccccc1
inactive: Potency (SKOV3) | Potency (Tov-21-G) | Potency (Tov112D)

C=C[C@H]1[C@H](O[C@@H]2O[C@H](CO)[C@@H](O)[C@H](O)[C@H]2O)OC=C2C(=O)OCC[C@H]21
inactive: Potency (PA-1) | Potency (SKOV3) | Potency (Tov-21-G) | Potency (Tov112D)

CC(=O)[C@H]1CC[C@H]2[C@@H]3CC[C@@H]4C[C@H](O)CC[C@]4(C)[C@H]3CC[C@]12C
active: Potency ([1]; tumour line D) 17800 nM
inactive: activity, negative = cell killing [1, 2] -17.7%

Cc1c(Cl)cccc1S(=O)(=O)Nc1nc(CC(=O)N2CCN(C)CC2)cs1
inactive: Potency (PA-1) | Potency (Tov-21-G) | Potency (Tov112D)

COc1cc(C)[nH]c(=O)c1CNC(=O)c1c(C)n([C@H](C)C2CCOCC2)c2ccccc12
inactive: Potency (PA-1) | Potency (Tov-21-G) | Potency (Tov112D)

COC(=O)N1CCN(C(=O)Cc2ccc(Cl)c(Cl)c2)[C@@H](CN2CCCC2)C1
inactive: Potency (PA-1) | Potency (SKOV3) | Potency (Tov-21-G) | Potency (Tov112D)

CO[C@H]1[C@H](O)[C@H](O[C@H]2CC[C@]3(C)C4CC[C@]5(C)[C@H](C6=CC(=O)OC6)CC[C@]5(O)C4CC[C@@H]3C2)O[C@@H](C)[C@@H]1O (stereo partly drawn)
active: Potency (PA-1) 89.1 nM | Potency (Tov-21-G) 31.6 nM
